From PubChem BioAssay (NCI)
Compounds without any hit were thinned out: in the full panel of roughly 79,000, 15% have a hit. Rule as the data show it: active = growth inhibition above about 70%; inactive = the rest.

Experiments:
[1] = NCI Yeast Anticancer Drug Screen. Data for the rad50 strain (AID 155);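 also: 0% = growth of vehicle-only cultures of the same strain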; conditions: S. cerevisiae rad50 strain growth inhibition; at 50.0 µM; stronger effect = higher value
In short: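 Inhibition values express reduced yeast growth in compound-treated cultures relative to vehicle-treated controls.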

[2] = NCI Yeast Anticancer Drug Screen. Data for the mec2-1 strain (AID 157); conditions: S. cerevisiae mec2-1 strain, at 50.0 µM, stronger effect = higher value
In short: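 Cells of the genetically defined mec2-1 yeast strain are incubated with test compound. Inhibition of growth is calculated against vehicle-treated controls.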

[3] = NCI Yeast Anticancer Drug Screen. Data for the sgs1 mgt1 strain (AID 161);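 also: 0% = growth of cultures given vehicle only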; conditions: S. cerevisiae sgs1 mgt1 strain, at 50.0 µM, stronger effect = higher value
In short: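 Test agents were incubated with a DNA-repair-mutant yeast strain. Growth was then read and compared against vehicle-treated controls.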

[4] = NCI Yeast Anticancer Drug Screen. Data for the cln2 rad14 strain (AID 165);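 also: 0% = growth equal to vehicle treated cultures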; conditions: S. cerevisiae cln2 rad14 strain, at 50.0 µM, stronger effect = higher value
In short: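 The screen exposed genetically defined yeast (cln2 rad14) to test compounds and scored growth inhibition relative to vehicle-treated controls.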

[5] = NCI Yeast Anticancer Drug Screen. Data for the bub3 strain (AID 167); conditions: S. cerevisiae bub3 mutant strain, at 50.0 µM, stronger effect = higher value
In short: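 Steps: expose the mutant yeast strain to compound; grow alongside vehicle-treated cultures; measure growth; express inhibition against the vehicle cultures.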

[6] = NCI Yeast Anticancer Drug Screen. Data for the mlh1 rad18 strain (AID 175); conditions: S. cerevisiae mlh1 rad18 strain growth inhibition; at 50.0 µM; stronger effect = higher value
In short: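 Compound-treated yeast growth, normalised to vehicle controls. Strain bears defined DNA repair mutations.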

Measured: growth inhibition

CC(=O)NC1C(OCC(=O)NCCNc2ccc([N+](=O)[O-])c3[nH]c4ccccc4c(=O)c23)C(O)C(CO)OC1(C)OCc1ccccc1 (configuration not stated)
inactive: [1] -3.9% | [2] -39.9% | [3] -25.6% | [4] 8.65% | [5] -18.4% | [6] -3.4%

COCN(Cc1ccccc1)C[Si](C)(C)C
inactive: [1] 39.5% | [2] 2% | [3] 1.3% | [4] -20% | [5] 14.2% | [6] -9.6%

CCOC1(OCC)C([N+](=O)[O-])=CC(=[N+]([O-])O)C=C1[N+](=O)[O-]
inactive: [1] 3.8% | [2] -4.1% | [3] -7.15% | [4] 3.75% | [5] -8.8% | [6] -21.2%

CC(C)(C)Oc1cc(F)c(C(C)(C)C)cc1C(C)(C)C
inactive: [1] -4% | [2] -7.4% | [3] -2.4% | [4] 8.75% | [5] 0.05% | [6] 10.7%

CC(O)C(=O)NN (configuration not stated)
inactive: [1] 0.75% | [2] -17.7% | [3] -4.95% | [4] -13.6% | [5] -4.65% | [6] 9.4%

CCOC(=O)C(C#N)C1CCCC(C)CC1 (configuration not stated)
inactive: [1] 13% | [2] 6.5% | [3] 3.5% | [4] 2.65% | [5] 34.1% | [6] 7.55%

C1CCN(SN2CCCCC2)CC1
inactive: [1] -4.4% | [2] -15.7% | [3] -3.6% | [4] -13.2% | [5] 4.75% | [6] 5.7%

CN(C)CCCNC(=O)c1cc(NC(=O)c2cc(NC(=O)c3cc(NC(=O)CCCn4ccc(CO)c4CO)cn3C)cn2C)cn1C
inactive: [1] 6.6% | [2] -8.6% | [3] -5.35% | [4] 31.6% | [5] 4.8% | [6] 8.35%

COc1ccccc1NS(=O)(=O)c1ccc2ncn(NS(=O)(=O)c3ccc(Cl)cc3)c(=O)c2c1
inactive: [1] 27.5% | [2] 15.7% | [3] 30.1% | [4] 0.05% | [5] 26% | [6] 18.1%

Cc1cc2c(C)nn(Cc3ccc(Cl)cc3)c2c(C#N)c1C
inactive: [1] 25.4% | [2] -8.85% | [3] 15.6% | [4] 2.85% | [5] 22.1% | [6] 18.9%

COCCOCOCCCC#C[Si](C)(C)C
inactive: [1] 8.3% | [2] 25.9% | [3] 13.9% | [4] -1.2% | [5] -4% | [6] -19.4%

C[C@@H]1OC(=O)N2CCCC(=C3SCCCS3)C12 (some centres not stated)
inactive: [1] 0.6% | [2] -0.05% | [3] -2.6% | [4] -25.1% | [5] 2.7% | [6] -12.2%

Cc1csc(NNC(N)=O)n1
inactive: [1] 1.65% | [2] -8.05% | [3] -63.5% | [4] -14% | [5] -42.9% | [6] -27.4%

Cc1cccc(NC(=O)Nc2ccccc2)n1
inactive: [1] 4.65% | [2] 0.9% | [3] 9.55% | [4] -71.5% | [5] -18.9% | [6] -10.1%

COc1cc(OC)c(C(=O)/C=C/c2ccncc2)cc1C(=O)O
inactive: [1] 10.1% | [2] -14.6% | [3] 16.2% | [4] 13.3% | [5] 19.6% | [6] -5.85%

Cc1ccc(NC(=O)CC2Sc3ccccc3NC2=O)c(C)c1 (configuration not stated)
inactive: [1] -7.6% | [2] -7.35% | [3] 7.5% | [4] -4.4% | [5] -20.3% | [6] -11.8%

C/C=C/C(=O)N(CC)c1ccccc1
inactive: [1] 37.2% | [2] -2.25% | [3] 10.8% | [4] -8.35% | [5] 2.9% | [6] 33.8%

C=C(Nc1ccc(OC)cc1OC)C(=O)Cc1cccc[n+]1[O-]
inactive: [1] 6.25% | [2] -2.45% | [3] -10.5% | [4] -2.4% | [5] -3.4% | [6] -8.8%

C=CCNC(=O)C[n+]1cccc(C(=O)Nc2ccccc2)c1
inactive: [1] 1.65% | [2] -18.2% | [3] 5.4% | [4] 23.2% | [5] 5.95% | [6] -0.95%

O=C(Nc1c(Cl)cccc1Cl)Nc1c(Cl)cccc1Cl
inactive: [1] -0.95% | [2] -4.85% | [3] 21.1% | [4] 6.7% | [5] 16.8% | [6] 10.9%

O=C(c1cccc([N+](=O)[O-])c1)N1CCOCC1
inactive: [1] -2.65% | [2] -10% | [3] 1.45% | [4] -36.4% | [5] 3.7% | [6] 14.1%

CCOC(=O)c1ccc(N=Cc2cccs2)cc1
inactive: [1] -1.9% | [2] 28.4% | [3] 17.1% | [4] 9.5% | [5] 0% | [6] 17.4%

N#Cc1cc2c(n(C3OC(CO)C(O)C(O)C3O)c1=S)CCCCC2 (configuration not stated)
inactive: [1] -3.95% | [2] -16% | [3] -3.75% | [4] -0.75% | [5] 5.65% | [6] 24.1%

NC12CC3CC(C1)CC(Cl)(C3)C2
inactive: [1] -12.6% | [2] -26.9% | [3] -32.4% | [4] -3.5% | [5] -35.9% | [6] 4.1%

CCN(CC)Cc1ccccc1COC(=O)c1cccc(Cl)c1
inactive: [1] 19.6% | [2] 3.7% | [3] 10.9% | [4] 15.8% | [5] -5.9% | [6] 26.1%

O=C1CSC(=NCCN=C2NC(=O)CS2)N1
inactive: [1] 10.5% | [2] 18.3% | [3] 9.25% | [4] 1.6% | [5] 15.1% | [6] 28.2%

N#C/C(=C1\OC(N)=C(c2ccc(Cl)cc2)C1=O)c1ccc(Cl)cc1
inactive: [1] 2.9% | [2] -8.45% | [3] 6.8% | [4] 18.4% | [5] 2.15% | [6] 9.2%

COc1ccc(Nc2nc3ccccc3nc2-c2cccs2)cc1
inactive: [1] 5.2% | [2] -3.8% | [3] 23.5% | [4] -1.45% | [5] 14.3% | [6] 17.3%

CCOC(=O)CN(c1scc(-c2ccccc2)c1C(=O)OCC)S(=O)(=O)c1ccc(C)cc1
inactive: [1] -15.7% | [2] -28.6% | [3] 0.05% | [4] -57.6% | [5] -2.7% | [6] 0.85%

CONS(=O)c1ccc(Cl)cc1 (configuration not stated)
inactive: [1] 10.8% | [2] 28.2% | [3] 6.35% | [4] -27.2% | [5] 4.95% | [6] 11%

OCCOc1ccccc1-c1ccccc1
inactive: [1] -28.6% | [2] -14.3% | [3] -15.5% | [4] -14% | [5] -29.5% | [6] -7.65%

O=C1CCCC2OC2[C@H]2CCCCCC[C@@H]12 (some centres not stated)
inactive: [1] 2.5% | [2] 0.9% | [3] 4.8% | [4] 3.15% | [5] -2.35% | [6] 7.85%

COc1ccc(C2(C(=O)O)CC(C)=C(C)CC2C(=O)O)cc1 (configuration not stated)
inactive: [1] -1.45% | [2] -9.05% | [3] -5.25% | [4] 0.6% | [5] -11.7% | [6] 7%

CC(=O)OCC1=COC(OC(=O)CC(C)(C)OC(C)=O)C2C1=CC(OC(=O)CC(C)C)[C@@]21CO1 (some centres not stated)
inactive: [1] 14.4% | [2] 16.4% | [3] 3.6% | [4] 6.3% | [5] 6.75% | [6] 9.95%

COc1cccc(/C=C2/Sc3sc(C(C)=O)c(C)[n+]3C2=O)c1O
inactive: [1] -15.9% | [2] -1.55% | [3] 8.7% | [4] -2.05% | [5] -4.55% | [6] -9.6%

O=C(O)CCNCCCCNCCC(=O)O
inactive: [1] 6.2% | [2] -11.8% | [3] -23.9% | [4] -1.5% | [5] -22.6% | [6] -22.3%

CC(=O)C1CCCC(=O)/C=C/C(=O)O1 (configuration not stated)
inactive: [1] 3.4% | [2] -12.8% | [3] -7% | [4] 5.8% | [5] 11.5% | [6] -18%

CCN(CC)CC(C)(C)C=O
inactive: [1] 26.9% | [2] -19.8% | [3] 20.8% | [4] 4.3% | [5] -7.55% | [6] 15.1%

O=c1nc2sc3ccccc3c(=O)n2[nH]1
inactive: [1] -39.6% | [2] -42% | [3] -2.85% | [4] 6.85% | [5] -12.2% | [6] -28.8%

CCOC(=O)C1=C(Nc2ccc(Cl)cc2Cl)OC/C1=N\NS(=O)(=O)c1ccc(C)cc1
inactive: [1] -3.95% | [2] 9.25% | [3] 1.2% | [4] -8.6% | [5] -2.45% | [6] 3.3%

N#Cc1nc(CC(=O)c2ccc(Cl)c(Cl)c2)c(CC(=O)c2ccc(Cl)c(Cl)c2)nc1C#N
inactive: [1] 12.1% | [2] 10.4% | [3] 9.2% | [4] 31.4% | [5] 27.6% | [6] 20.2%

Cc1ccc(S(=O)(=O)CCC(=O)c2ccc([N+](=O)[O-])cc2)cc1
inactive: [1] 9.35% | [2] 20.1% | [3] 14.8% | [4] 6.65% | [5] 3.05% | [6] 16.9%
